# Source: PubChem BioAssay (NCATS)
# Inconclusive results are not listed. The source made the active and inactive calls. The call rests on the fitted dose curve.
# Tests used:
# [1] = qHTS drug screen for cell cycle checkpoint inhibitors in PARPi-resistant BRCA-mutant ovarian cancer cell lines. (AID 1963452); details: PEO1/OlaR viability, CellTiter-Glo luminescence, 96 h; for Z-AUC: stronger effect = lower value
# Method in brief: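 PEO1, PEO4 and PEO1/OlaR ovarian cancer cells, 600 per well, exposed 96 h at 37C to a dilution series. Viability read by CellTiter-Glo luminescence, normalized to DMSO and empty wells; activity summarized as Z-AUC.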
# [2] = qHTS for identification of novel therapeutic agents for treatment of microphthalmiaassociated transcription factor (MiT) renal cell carcinoma (RCC) (AID 1963991); details: CellTiter-Glo, 48 h; for z-score: stronger effect = lower value; for Potency: active = Z-AUC below -0.8 in all three lines;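 on z-score: curves scaled with 100% = DMSO viability and 0% = empty wells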
# Method in brief: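 UOK109/UOK124/UOK145 (TFE3 fusions, three partners); 500 cells/well; MIPE v4.0, 1912 cpds, 11 conc.; 48 h, 37 C; CellTiter-Glo, 15 min RT; lum. Norm.: DMSO 100%, empty 0%.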
# [3] = measured here: PEO1 parental Z-AUC
# [4] = TFE3-RCC UOK109 viability, measured here: UOK109 Z-AUC
# [5] = TFE3-RCC viability, measured here: UOK124 Z-AUC
# [6] = TFE3-RCC viability, measured here: UOK145 Z-AUC
# Potency means the concentration at half of the fitted maximal effect.
compound,measurement,setting,value
CN(C)CCCNC(=O)c1ccc(-c2cc(O)c3ncccc3c2)cc1,Z-AUC,[1],-0.763 (inactive)
same,Z-AUC,[1]; [3],-0.299
same,Z-AUC,[1]; measured here: PEO4 Z-AUC,-0.292
COc1cc([C@@H]2c3cc4c(cc3[C@@H](O[C@@H]3O[C@@H]5CO[C@@H](C)O[C@@H]5[C@H](O)[C@@H]3O)[C@H]3COC(=O)[C@H]23)OCO4)cc(OC)c1O,Z-AUC,[1],-0.699 (inactive)
same,Z-AUC,[1]; [3],-1.32
same,Z-AUC,[1]; measured here: PEO4 Z-AUC,-0.275
Cc1ccccc1C(C(=O)NC1CCCCC1)N(C(=O)CNc1ccc(C#N)cc1)c1cccc(F)c1 (stereo not drawn),Z-AUC,[1],0.169 (inactive)
same,Z-AUC,[1]; [3],0.0819
same,Z-AUC,[1]; measured here: PEO4 Z-AUC,0.0144
same,z-score,[2]; [4],0.515
same,z-score,[2]; [5],0.305
same,z-score,[2]; [6],0.632
CCCCn1c(=O)n(Cc2ccccc2F)c(=O)c2[nH]c(Cc3ccc(NC(C)=O)cc3)nc21,Z-AUC,[1],-0.247 (inactive)
same,Z-AUC,[1]; [3],-0.269
same,Z-AUC,[1]; measured here: PEO4 Z-AUC,0.0892
NC(=O)c1noc([C@H](CCCC2CCCCC2)CC(=O)NO)n1,Z-AUC,[1],1.33 (inactive)
same,Z-AUC,[1]; [3],0.607
same,Z-AUC,[1]; measured here: PEO4 Z-AUC,0.522
CC[C@@H]([C@H](C)O)n1ncn(-c2ccc(N3CCN(c4ccc(OCC5CO[C@@](Cn6cncn6)(c6ccc(F)cc6F)C5)cc4)CC3)cc2)c1=O (stereo partly drawn),Z-AUC,[1],0.357 (inactive)
same,Z-AUC,[1]; [3],-0.0959
same,Z-AUC,[1]; measured here: PEO4 Z-AUC,-0.133
CCCCc1ccc(NS(=O)(=O)c2ccc(C)c(C(=O)N3CCN(c4cccc(C)c4C)CC3)c2)cc1,Z-AUC,[1],1.4 (inactive)
same,Z-AUC,[1]; [3],1.5
same,Z-AUC,[1]; measured here: PEO4 Z-AUC,1.44
Cc1cnc(Nc2cccc(CN3CCOCC3)c2)nc1Nc1cccc(S(=O)(=O)NC(C)(C)C)c1,Z-AUC,[1],-1.13 (inactive)
same,Z-AUC,[1]; [3],-0.892
same,Z-AUC,[1]; measured here: PEO4 Z-AUC,-1.26
O=C(O)c1ccc(O)c2ncc(N3CCOCC3)cc12,Z-AUC,[1],-0.152 (inactive)
same,Z-AUC,[1]; [3],-0.649
same,Z-AUC,[1]; measured here: PEO4 Z-AUC,-0.698
O=C(Nc1cccc(C(F)(F)F)c1)Nc1cc(S(=O)(=O)NC2CC2)ccc1-c1ccsc1,Z-AUC,[1],-0.117 (inactive)
same,Z-AUC,[1]; [3],-0.289
same,Z-AUC,[1]; measured here: PEO4 Z-AUC,-0.479
O=[N+]([O-])c1ccc(Nc2ccccc2-c2ccccc2)c2nonc12,Z-AUC,[1],0.186 (inactive)
same,Z-AUC,[1]; [3],0.785
same,Z-AUC,[1]; measured here: PEO4 Z-AUC,0.946
C[C@]12CC[C@@H]3c4ccc(O)cc4CC[C@H]3[C@H]1[C@@H](O)[C@@H](O)[C@H]2O,Z-AUC,[1],1 (inactive)
same,Z-AUC,[1]; [3],0.841
same,Z-AUC,[1]; measured here: PEO4 Z-AUC,0.542
Cc1cc(-c2ncc(CC(=O)Nc3ccc(-c4cnccn4)cn3)cc2C)ccn1,Z-AUC,[1],-1.15 (inactive)
same,Z-AUC,[1]; [3],-0.663
same,Z-AUC,[1]; measured here: PEO4 Z-AUC,-0.646
CN(C)c1ccc(-c2nc3ncc(Cl)c(N4CCN(CC(=O)Nc5nccs5)CC4)c3[nH]2)cc1,Z-AUC,[1],-1.63 (inactive)
same,Z-AUC,[1]; [3],-1.25
same,Z-AUC,[1]; measured here: PEO4 Z-AUC,-1.61
CC1=C(C(=O)Nc2cc3cn[nH]c3cc2F)C(c2ccc(C(F)(F)F)cc2)CC(=O)N1 (stereo not drawn),Z-AUC,[1],-0.362 (inactive)
same,Z-AUC,[1]; [3],-0.272
same,Z-AUC,[1]; measured here: PEO4 Z-AUC,-0.273
same,z-score,[2]; [4],0.673
same,z-score,[2]; [5],0.25
same,z-score,[2]; [6],0.771
Cc1cc(NC(=O)Nc2ccc(N(C)C)cc2)c2cc(F)cc(F)c2n1,Z-AUC,[1],-0.154 (inactive)
same,Z-AUC,[1]; [3],-0.66
same,Z-AUC,[1]; measured here: PEO4 Z-AUC,-0.472
same,z-score,[2]; [4],1.14
same,z-score,[2]; [5],0.89
same,z-score,[2]; [6],1.08
Cc1cnc(-c2cc(N3CCN(C(=O)CCS(C)(=O)=O)CC3)ncc2Cl)c(C)c1,Z-AUC,[1],0.449 (inactive)
same,Z-AUC,[1]; [3],1.67
same,Z-AUC,[1]; measured here: PEO4 Z-AUC,1.63
Cc1cnc(CNC(=O)c2c(=O)c3ccc(N4CCCN(C)CC4)nc3n3c2sc2ccccc23)cn1,Z-AUC,[1],-0.335 (inactive)
same,Z-AUC,[1]; [3],-0.603
same,Z-AUC,[1]; measured here: PEO4 Z-AUC,0.0193
Cc1c(C(=O)Nc2ccc(N3C[C@@H](C)O[C@@H](C)C3)nc2)cccc1-c1ccc(OC(F)(F)F)cc1,Z-AUC,[1],0.823 (inactive)
same,Z-AUC,[1]; [3],1.06
same,Z-AUC,[1]; measured here: PEO4 Z-AUC,0.91
COC(=O)[C@H](c1ccccc1Cl)N1CCc2sccc2C1,Z-AUC,[1],1.43 (inactive)
same,Z-AUC,[1]; [3],1.15
same,Z-AUC,[1]; measured here: PEO4 Z-AUC,0.952
Cc1ccccc1C(=O)c1ccc(Nc2ccc(Br)cc2N)cc1Cl,Z-AUC,[1],-0.304 (inactive)
same,Z-AUC,[1]; [3],0.73
same,Z-AUC,[1]; measured here: PEO4 Z-AUC,0.429
CCC(=O)N1CCN(c2ccc(-n3c(=O)ccc4cnc5ccc(-c6cnc7ccccc7c6)cc5c43)cc2C(F)(F)F)CC1,Z-AUC,[1],-1.59 (inactive)
same,Z-AUC,[1]; [3],-1.67
same,Z-AUC,[1]; measured here: PEO4 Z-AUC,-1.97
same,Potency,[2]; TFE3-RCC UOK109 viability,20.9 nM (active)
same,z-score,[2]; [4],-1.38
same,z-score,[2]; [5],-1.23
same,z-score,[2]; [6],-1.82
Cc1ccc(C(=O)N(CCCN)[C@@H](c2nc3cc(Cl)ccc3c(=O)n2Cc2ccccc2)C(C)C)cc1,Potency,[1],9.8 nM (active)
same,Z-AUC,[1]; [3],-2.53
same,Z-AUC,[1]; measured here: PEO4 Z-AUC,-2.45
same,Potency,[2]; TFE3-RCC UOK109 viability,1.66 nM (active)
same,z-score,[2]; [4],-2.23
same,z-score,[2]; [5],-1.53
same,z-score,[2]; [6],-1.7
CC1(C)CC(=O)c2c(C(F)(F)F)nn(-c3ccc(C(N)=O)c(NC4CCC(O)CC4)c3)c2C1 (stereo not drawn),Potency,[1],219 nM (active)
same,Z-AUC,[1]; [3],-1.53
same,Z-AUC,[1]; measured here: PEO4 Z-AUC,-1.31
same,Potency,[2]; TFE3-RCC UOK109 viability,372 nM (active)
same,z-score,[2]; [4],-1.31
same,z-score,[2]; [5],-0.879
same,z-score,[2]; [6],-1.53
